# Sampled rows, rich in hits. Any-hit rate of the full collection: about 9.4%.
# SMN2 splice up = qHTS Assay for Enhancers of SMN2 Splice Variant Expression. HEK293 SMN2-luciferase splicing reporter, luminescence, 30-36 h. Potency, µM (doses to about 46.1 µM), inactives show top-dose activity change, positive = activation, usual class: activators. 2.8% of 210,000 active; note: % of control where 0% means no effect; nearly all actives have a fitted effect of over 55% in size
#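 HEK293 cells carry an SMN2 […]–luciferase reporter in which exon 7 inclusion puts luciferase in frame. Cells were plated 10-12 h before compound addition, then incubated 30-36 h at 37C. ONE-Glo luminescence was read; sodium butyrate at 4.5 mM final served as control.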
# NPC1 promoter act = qHTS Assay for NPC1 Promoter Activators. Huh7 NPC1 promoter luciferase reporter, 24 h. Potency, µM (doses to about 9.22 µM), inactives show at the highest dose activation, usual class: activators. 2.4% of 320,000 active. AID 485313, 2010; note: % of control where 0% means no effect; nearly all actives have a fitted effect of over 60% in size
#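 In 1536-well qHTS, Huh7 cells harboring an NPC1 promoter–luciferase construct received compound for 24 h; activation was quantified by luminescence following luciferase reagent addition.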
# ELG1 genotoxic = qHTS screen for small molecules that induce genotoxicity in human embryonic kidney (HEK293T) cells expressing luciferase-tagged ELG1 | AID 504466, 2011 | HEK293T ELG1-luciferase reporter, luminescence, 16 h | Potency, µM (series often up to 46 µM), for inactives: at the top dose activity change, positive = activation, most hits filed as activators | 1.3% of 330,000 active; note: % of control where 0% means no effect; nearly all actives have a fitted effect of over 60% in size
#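 Reporter readout depends on ELG1 protein level, which increases with genetic stress. After 16 hr compound exposure at 37 °C, luciferase activity was quantified using ONE-Glo.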
# FLuc modulator = qHTS profiling assay for firefly luciferase inhibitor/activator using purifed enzyme and Km concentrations of substrates (counterscreen for miR-21 project); Luciferin 4-monooxygenase (Photinus pyralis), P08659; 6.9% of 360,000 active; purified FLuc, Km substrates, luminescence inhibition; Potency, µM (top dose mostly 57.5 µM), for inactives: at the top dose activity change, negative = inhibition, actives largely listed as inhibitors;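 note: plate controls were vehicle for no effect and reference inhibitor for full effect; nearly all actives have a fitted effect of over 55% in size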
# Target sequence (P08659 whole entry, looked up): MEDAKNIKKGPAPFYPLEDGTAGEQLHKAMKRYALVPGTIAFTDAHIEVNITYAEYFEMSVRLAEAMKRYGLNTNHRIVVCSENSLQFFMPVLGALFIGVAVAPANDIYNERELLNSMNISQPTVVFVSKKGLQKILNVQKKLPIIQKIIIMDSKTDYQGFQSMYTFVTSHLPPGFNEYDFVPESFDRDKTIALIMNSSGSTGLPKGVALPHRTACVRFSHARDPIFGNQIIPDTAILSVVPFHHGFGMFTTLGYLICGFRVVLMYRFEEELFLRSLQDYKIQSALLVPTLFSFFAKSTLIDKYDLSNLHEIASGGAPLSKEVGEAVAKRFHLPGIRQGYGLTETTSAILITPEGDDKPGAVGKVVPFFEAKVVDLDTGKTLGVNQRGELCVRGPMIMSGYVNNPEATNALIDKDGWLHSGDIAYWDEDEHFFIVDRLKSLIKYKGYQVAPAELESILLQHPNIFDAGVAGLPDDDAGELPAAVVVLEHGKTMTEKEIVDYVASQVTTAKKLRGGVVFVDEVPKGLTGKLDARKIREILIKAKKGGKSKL
#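 Purified P. pyralis luciferase, 10 nM final, with Km-level 10 uM D-luciferin and 10 uM ATP in 50 mM Tris acetate pH 7.5, 10 mM Mg acetate, 0.01% Tween-20, 0.05% BSA; 6-point qHTS titration about 60 µM downward; luminescence read.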
# ELG1 repair inh = qHTS screen for small molecules that inhibit ELG1-dependent DNA repair in human embryonic kidney (HEK293T) cells expressing luciferase-tagged ELG1; HEK293T ELG1-luciferase reporter, luminescence, 16 h; DNA damage induced by 5-fluorouridine; Potency, µM (highest dose often 46.1 µM), inactives show at the top dose activity change, negative = inhibition, hits mostly inhibitors; 2.3% of 330,000 active; AID 504467, 2011; note: % is set by controls: 0 for no effect and ±100 for the full control effect; nearly all actives have a fitted effect of over 55% in size
#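 DMSO vehicle served as the neutral condition. Each well held 2,000 cells given 5-fluorouridine plus compound; after 16 hr at 37 °C/5% CO2, ONE-Glo was added and luciferase measured 30 min later.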
# Rab9 prom act = qHTS Assay for Rab9 Promoter Activators; Huh7 Rab9 promoter-luciferase reporter, luminescence, 24 h; Potency, µM (doses to about 9.22 µM), for the others: at the highest dose activation, negative = inhibition, actives largely listed as activators; 2.8% of 320,000 active; note: % of control where 0% means no effect; nearly all actives have a fitted effect of over 60% in size
#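 Using Huh7 cells stably transfected with Rab9 promoter–luciferase, compounds were incubated 24 h at 37 °C, 5% CO2; luciferase luminescence was read 10 min after reagent addition.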
# Numbers without * were called inactive; ? = inconclusive; . = no result given; [ ] = remark or other dose. Calls come from the whole dose curve; as a rule, active = well fitted curve in the direction sought with a large enough effect; inconclusive = small, poorly fitted or top-dose-only effect, or another doubt; inactive = no such curve, though single readings can be large; an effect the other way counts as inactive or inconclusive. Potency is the fitted concentration of half-maximal effect.
SMILES,SMN2 splice up,NPC1 promoter act,ELG1 genotoxic,FLuc modulator,ELG1 repair inh,Rab9 prom act
COc1ccc(OC)c(CN2CCN(C(=O)CN3C(=O)NC4(CCCC4)C3=O)CC2)c1,.,-2.5%,-1.4%,-0.3%,0.8%,-12.7%
COc1ccccc1NC(=O)c1c(O)c2ccccc2[nH]c1=O,.,1.26µM*,7.6%,?,?,?
c1ccc(-c2csc(Nc3ncccn3)n2)cc1,2.51µM*,0.631µM*,1.3µM*,0.601µM*,?,0.355µM*
CCC(=O)N(CC)C1=C(O)c2ccccc2C(=O)C1=O,-17.0%,-0.9%,-0.5%,?,-0.5%,-0.9%
Cc1ccc2nc(/C(C#N)=N/O)[nH]c2c1,4.8%,8.1%,-4.1%,13.5µM*,22.2%,-9.0%
Clc1ccc(/C=N/Nc2ncnc3ccccc23)cc1Cl,?,?,?,8.49µM*,?,3.98µM*
CCc1cccc(NC(=O)Cn2c(=O)n(CC(=O)NCCc3ccccc3)c(=O)c3ccccc32)c1,-0.6%,.,.,-6.4%,.,.
CCCCOC(=O)c1ccc(OC(=O)c2sc3ncn(Cc4ccccc4Cl)c(=O)c3c2C)cc1,.,.,.,2.4%,.,.
CCOC(=O)c1ccc(Nc2cc(-c3ccccc3)nc(C)n2)cc1,.,.,.,-6.7%,.,.
O=C(O)c1cccc(C[C@H](Br)C(=O)O)c1,0.5%[9.22 µM],.,.,.,.,.
Cc1ccccc1-n1c(C)cc(/C=N/Nc2ccc([N+](=O)[O-])cn2)c1C,22.6%,?,?,?,?,?
CCOC(=O)C1CCN(C(=O)C2CCN(c3nc4ccc(OC)cc4s3)CC2)CC1,-45.2%,-7.8%,-9.6%,15.1µM*,-6.7%,-10.6%
C(=N\Nc1ccc2nncn2n1)/c1ccco1,.,-0.4%,1.1%,4.9%,0.2%,-1.8%
COc1cc2c(cc1OC)C1N(CC2)C(=O)CCC12C(=O)CCCC2=O (centres undefined),29.2%,.,.,.,.,.
CCC(=O)N(C1=C(NC)C(=O)c2ccccc2C1=O)C(C)C,-112.9%,-43.2%,-16.2%,6.0%,?,-23.3%
COc1ccc2cc(C(=O)N3CCc4ccccc43)[nH]c2c1,.,?,?,0.953µM*,?,3.98µM*
O=C(N/N=C/c1ccc(Cl)cc1)c1n[nH]c2c1CCCC2,.,?,8.2µM*,?,?,18.0%
O=C(NCC(=O)N1CCN(C/C=C/c2ccccc2)CC1)c1ccc(Br)cc1,.,.,-4.1%,.,20.6µM*,.
CC/C(=N\NC(=O)c1c[nH]c2ccccc12)c1cccs1,17.8µM*,2.82µM*,?,5.36µM*,?,2.82µM*
Cc1cccc(NC(c2cccc(Cl)c2)c2ccc3cccnc3c2O)n1 (centres undefined),-31.5%,.,.,2.9%,.,.
CCC(=O)C1=C(c2cccc([N+](=O)[O-])c2)N(C(=O)CC)n2c(nnc2-c2ccccc2)S1,.,.,.,0.8%,.,.
C=CCn1c(C)nc2ccccc2c1=O,.,0.6%,0.9%,-0.1%,5.4%,-2.4%
COc1ccc(-c2csc(NC(=O)Cc3cc(OC)c(OC)c(OC)c3)n2)cc1OC,.,-5.0%,-19.0%,-0.7%,?,-1.3%
COc1cc(/C=N\NC(=O)c2ccc(-c3ccccc3)cc2)cc(OC)c1O,.,4.1%,3.8%,9.53µM*,-13.0%,21.1%
O=C(NC(=S)N1CCN(C/C=C/c2ccccc2)CC1)c1ccc(Cl)nc1,.,-3.7%,-11.4%,-3.2%,18.3µM*,0.5%
SMILES,SMN2 splice up,NPC1 promoter act,ELG1 genotoxic,FLuc modulator,ELG1 repair inh,Rab9 prom act
COc1ccc(CNC(=O)CN(c2ccccc2OC)S(=O)(=O)c2cccs2)cc1,.,.,-8.1%,.,?,.
CCSc1ncc(Cl)c(C(=O)N(Cc2ccccc2)c2ccc(OC)cc2)n1,-47.8%,.,.,-8.8%,.,.
Cc1ccc(S(=O)(=O)c2nnn3c2nc(NCc2ccccc2Cl)c2sccc23)cc1,.,.,.,-1.7%,.,.
COc1ccc(NC(=O)CC(C)S(=O)(=O)c2cc3c(cc2C)NC(=O)CO3)cc1OC (centres undefined),.,.,.,-6.0%,.,.
Oc1ccc(Nc2nc(-c3ccccc3F)nc3ccccc23)cc1,.,3.1%,-7.0%,-5.6%,-2.9%,3.3%
O=C(CN1C(=O)CSc2ccc(S(=O)(=O)N3CCCC3)cc21)NCc1ccc(F)cc1Cl,.,.,.,-13.1%,.,.
COc1ncc2nc(-c3cc(F)cc(F)c3)c(=O)n(CCC#N)c2n1,-10.5%,.,.,.,.,.
O=C(NCCc1ccccc1)c1ccc(CSc2nc3ccncc3n2Cc2ccccc2)cc1,14.5%,.,.,-12.2%,.,.
COc1ccc(CN2CCc3c(c(=O)n4ncc(C(=O)N5CCN(c6ccccc6F)CC5)c4n3C)C2)cc1,.,.,.,-15.9%,.,.
CCc1ccc2occ(CC(=O)Nc3ccccc3C(F)(F)F)c2c1,-2.1%,.,.,2.6%,.,.
Clc1ccc(-c2ccccc2)cn1,.,-1.0%,4.9%,-13.7%,28.0%,-1.1%
COc1cccc(CNC(=O)c2ccc(C3SCCS3)cc2)c1,.,4.5%,17.3%,16.9µM*,?,5.8%
COc1cccc(C(=O)Nc2cc3c(cc2C(C)=O)OCCO3)c1,29.4%,0.1%,3.7%,5.36µM*,?,-0.1%
O=C(COC(=O)c1cccc(F)c1)Nc1ccc2c(c1)OCCO2,.,3.3%,6.2%,1.9µM*,?,9.5%
Cc1ccc(CNC(=O)C2CCCN(c3nnc(-n4c(C)ccc4C)s3)C2)cc1 (centres undefined),-5.0%,.,.,-8.5%,.,.
CC(C)=CC(=O)Nc1ccc2c(c1)OCO2,11.2µM*,.,.,10.7µM*,.,.
CCn1c(SC)nnc1-c1c[nH]c2ccccc12,-43.1%,12.1%,25.7%,?,3.3%,0.2%
COc1ccc(N/N=C/c2c(C(=O)O)ccc3ccccc23)cc1,.,-38.4%,5.9%,9.53µM*,?,-38.1%
CC(C)CC(=O)/C(=C\c1ccc(Cl)cc1Cl)n1cncn1,-110.7%,-2.2%,?,-1.7%,20.6µM*,-11.6%
COc1ccc(/C=N/Nc2ccc(C(=O)O)cc2)cc1Br,-79.7%,?,?,0.675µM*,?,?
CCN(c1ccc(NC(=O)CN2C(=O)NC3(CCOc4ccccc43)C2=O)cc1)C(C)C (centres undefined),-8.5%,-2.7%,0.8%,16.9µM*,0.4%,-2.2%
Cc1cc2ccccc2n1-c1ccc(C(=O)N2CCC(C(=O)NCc3ccc(Cl)cc3)CC2)s1,.,.,.,4.4%,.,.
Cc1ccc2c(Cl)c(C(=O)NCC3CCCO3)sc2c1 (centres undefined),11.2µM*,2µM*,?,5.36µM*,?,2.24µM*
CN(CC(=O)Nc1ccc(F)c(F)c1F)C(=O)/C=C/c1ccc(Cl)cc1,.,-1.5%,-2.9%,5.2%,15.9%,-1.3%
CC(=O)N1CCCc2cc(S(=O)(=O)N3CCN(c4ccc(F)cc4)CC3)ccc21,.,.,.,-5.7%,.,.
